These results are taken from the supplement of paper PMC11417369.

In all, about 25,000 sequences were measured (“ln(normalized median fluorescence intensity)”: median about 9.7, highest 2% from about 11 on). The sample as a whole holds a higher share of the highest values than the screen did.

The assay has as its system PfAP2-HC AP2 domain (GST-tagged). Briefly: gcPBM binding intensity (ln(normalized median fluorescence intensity)); higher = stronger DNA binding. The essentials: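 Each value is the highest Masliner-normalised natural-log median intensity across replicate spots of either orientation of a probe. The probes were primer-extended double-stranded 36-bp intergenic genomic sequences on an Agilent 4 × 180k array, alongside negative controls, exposed for 1 h to GST-tagged P. falciparum DNA-binding domains expressed in E. coli. Bound protein was picked up with Alexa488 anti-GST antibody and scanned at 488 nm.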
For “AGAAAGAAAGAATACACACACACATATATATATATC [CACACA_site3744]”, the “gcPBM binding intensity (ln)” value was 11.5. As to “TTCAAATATAAATACACACACATAGCTACAAAATAA [CACACA_site4172]”, the “gcPBM binding intensity (ln)” value came to 11. With “CTAGCAAATACATACACACACACACCGATACATATA [CACACA_site9164]”, the “gcPBM binding intensity (ln)” value was found to be 10.7. As for “TTAATATAAGCAAATACACACACACCGATATATATA [CACACA_site9269]”, the figure is 11.1; as for “AAAAAACACGGACACACACACATATACATACATACA [CACACA_site5470]”, 10.6.

Consider “TACAGATACAGATACACACACACACCGAAATAAATA [CACACA_site4865]”, for which the “gcPBM binding intensity (ln)” value is 11. As for “AAAAAAACACACACATATATATATATATATATATAT [GTGCAC_negctrl_site498]”, the figure is 10.3. As for “AAAAAAAAAAAATTCACACACATATAAAAAATTAAG [CACACA_site728]”, the figure is 10; as for “TTTCTTTTTTTTTTTTTTTCTTTTTTTTTTTTTTTC [CACACA_negctrl_site1025]”, 9.2. As for “CATAGATACATACACGCACACACATATATATATATA [CACACA_site13]”, the “gcPBM binding intensity (ln)” value was determined as 10.3. The same measure for “AATAATAGAAGCACCCACCCACCACCACCCACACAT [CACACA_negctrl_site1033]”: 10.9; for “AAAGGATGTAATATAAACATATATATGTATATATAT [TGCATGCA_negctrl_site347]”: 9.79. As for “TAATACTTAGAGAAAAGTACGTATGAACTTATGTAA [XGTACX_site5504]”, the figure is 9.59. Consider “AAAGAAAGAAAGAATACACACACACCGATATATATA [CACACA_site9246]”, for which the “gcPBM binding intensity (ln)” value is 10.3. As for “TACACCCATGGACACACACACACGCATAAAAAAAAA [CACACA_site4933]”, the “gcPBM binding intensity (ln)” value was found to be 10.7. The same measure for “CATATACATAAACACACACACACATAAATAAATATA [CACACA_site4864]”: 10.6; for “TAATAAATAAGACACACACACATATATATATATTAT [CACACA_site1389]”: 10.3; for “AAAAAACACGCACATACACACAAAAATGTTATAAAT [CACACA_site6188]”: 10.2. “CATACAGATGGACACACACACACACCCACAGACAAA [CACACA_site4431]”: the “gcPBM binding intensity (ln)” value came out at 10.5.

Regarding “AAAAAAAAAAAAAACACACACACACCCAAATACATA [CACACA_site708]”, the “gcPBM binding intensity (ln)” value came to 10.5.

As to “TAAAGAATATTATAAACACACACTTTATAAAGAATT [CACACA_site114]”, the “gcPBM binding intensity (ln)” value came out at 9.91. Turning to “ATATATCCAAATAGATTACATATATATATATAGATA [TGCATGCA_negctrl_site277]”, the “gcPBM binding intensity (ln)” value was found to be 9.5. The same measure for “ATATACTATTAACCACATATGTGTGTTAATTTATAT [GTGCAC_negctrl_site315]”: 9.79; for “CAATATAAAAGACACACACACAAACATATATTTATA [CACACA_site7697]”: 11.3; for “AGATATAAGAAAAGCACACACACACTAGAAAAAAAA [CACACA_site5559]”: 11. As for “TAAATATATATATGGTGTACCATTTTGGGTTAATAT [XGTACX_site2706]”, the “gcPBM binding intensity (ln)” value worked out at 9.54.

With “TAATTTTTATTCAGTTCACACACGCTTTAATATTAT [CACACA_site9147]”, the “gcPBM binding intensity (ln)” value turned out to be 9.94.

On to “AAAAAATCACGACACACACACACACTAAAAAAAAAA [CACACA_site6792]”, for which the “gcPBM binding intensity (ln)” value turned out to be 11.3. “ACAAAATAAAAACACACACACAAACACAAAAAAATA [CACACA_site3390]”: the “gcPBM binding intensity (ln)” value worked out at 11.4. In the case of “AAAAAGAAAAAAAACACACACAAATATAAATAAATA [CACACA_site1183]”, the “gcPBM binding intensity (ln)” value worked out at 10.2.

Consider “AAAGCACCCATGCACACACACAAAGGAAAAGAAAAA [CACACA_site6249]”, for which the “gcPBM binding intensity (ln)” value turned out to be 10.3.

On to “CACACGCACGGACACACACACATATAAAATCTATAT [CACACA_site6428]”, for which the “gcPBM binding intensity (ln)” value worked out at 11.1. The same measure for “AATATGTACAGACATACACACATATTTATATTTATA [CACACA_site6694]”: 9.88; for “AATATAAATAAAAACACACACACACCGATATATATA [CACACA_site5283]”: 10.8.

In the case of “ACATTCTATACATACACACCCACACCCAAAAAAAAA [CACACA_site863]”, the “gcPBM binding intensity (ln)” value came to 10. On to “TTTTTTAAAAAAGTTTTCTGTATTTATATATATATA [CACACA_negctrl_site31]”, for which the “gcPBM binding intensity (ln)” value is 9.48.

For “TTTTAATATTTTAAGAGTACAGAAATATATAATATG [XGTACX_site4955]”, the “gcPBM binding intensity (ln)” value came out at 9.33. As for “AGTATATAAAATACTGTATCGATGGGGGAGGGCGCA [CACACA_negctrl_site1612]”, the figure is 9.91. On to “TCATAGTATAGACACACACACACACGCATATAAATA [CACACA_site6915]”, for which the “gcPBM binding intensity (ln)” value came out at 10.5.

Regarding “TTGTGGATTTTGTGCGCACACACATGCAAAAAGAAA [CACACA_site1147]”, the “gcPBM binding intensity (ln)” value came out at 10. On to “AAAAAAAAAAAATACACACAAACACAAATTAAATAA [CACACA_site3809]”, for which the “gcPBM binding intensity (ln)” value was 10.3. As for “AATTCACATGTGAACTAAAAGAATATTATATATATA [CACACA_negctrl_site1632]”, the figure is 9.55.

With “GTTACACAAACAAACACACACACACGCACGCACAAA [CACACA_site7191]”, the “gcPBM binding intensity (ln)” value was found to be 11.3. Turning to “TTAAAATATACATAAACACACACAAAACGTTTAAGA [CACACA_site8267]”, the “gcPBM binding intensity (ln)” value was 10.4. The same measure for “AAACTTGACGGACACACACACACATATATAAAAAAA [CACACA_site4577]”: 11.6.

As to “TATACAGATAAATACACACACATATATATATATATA [CACACA_site4178]”, the “gcPBM binding intensity (ln)” value was 9.86. The same measure for “ATATTTGTAATTATTAAACACACACTAATTATATAT [CACACA_site8803]”: 9.9; for “TACCCACTAAAATACACACACACACCCACATATATA [CACACA_site6141]”: 10.4; for “AATATAATATATATTAGTACATATATATATATATAT [XGTACX_site870]”: 9.58. The same measure for “TAAATATATAAATACACACAAACATACATATATATA [CACACA_site4050]”: 10.1; for “AAAAAAAACAAACACACACACAAATATTTATATATT [CACACA_site436]”: 10.5. The same measure for “TATATAGGTATATATACACACAACGGTTATAAATAT [CACACA_site4759]”: 9.94; for “ATTAAATCCGCACGCACACACACATATTAATAAAAA [CACACA_site3992]”: 11.1; for “AGAAAATACACGCATACACACACACCCACCCACATA [CACACA_site8115]”: 11.3.

On to “ATAAATACTAGGCACACACACATATATATATATATA [CACACA_site2080]”, for which the “gcPBM binding intensity (ln)” value was found to be 10.4. The same measure for “TATATTATTCATTAAGCACACATTATTTTTATAATA [CACACA_site6056]”: 9.69; for “CTTATATTTAGACACACACACAATAAAATGAAAAAA [CACACA_site1031]”: 10.3. Consider “GGATATAACAAACACACACACACATATATATATATT [CACACA_site4141]”, for which the “gcPBM binding intensity (ln)” value was 11.2. As for “TATAAATAAAGACACACACACATATAAATAAATATA [CACACA_site7155]”, the figure is 10.5; as for “TATATTTGTACATGATATTTTTTTTTTCTTTTAAAA [CACACA_negctrl_site754]”, 9.43. For “CAAAAGAAGGTAAACACACACACACCCATACAAAAA [CACACA_site3765]”, the “gcPBM binding intensity (ln)” value amounted to 10.7. Take “TGATAATAAGCATACACACACACACTAAAAAAAAAA [CACACA_site6478]”: the “gcPBM binding intensity (ln)” value worked out at 10.9. As for “AAACTTGACGAACACACACACACATATATAAAAAAA [CACACA_site6494]”, the figure is 11.5; as for “AATAAGCTCACGTGTCGTACATTTTTTAAAACAACC [XGTACX_site4707]”, 9.78; as for “TTTTATCACATTATTGCACACACATAAAGAAAAAAA [CACACA_site8922]”, 9.98. As for “CACGCGCACCAACACACACACACACCCATATATATA [CACACA_site2204]”, the figure is 11.1. On to “CACACCACCAACAAAAGTACATACATATATATATAT [XGTACX_site5781]”, for which the “gcPBM binding intensity (ln)” value is 9.82. The same measure for “TACACGCATAGACACACACACACACGCATATAAATA [CACACA_site6446]”: 11.3; for “TAAAAAATATAAACTGCACACACACTAATAAAGAAA [CACACA_site8119]”: 11.1. The same measure for “ACAATATGTATATATATATATATGCAAATGTATAAA [CACACA_negctrl_site53]”: 9.78. The same measure for “TATAAATATACACCCACACACATATATAAATAAATA [CACACA_site7717]”: 10.8; for “ATATAAGAAAAGCACACACACACAAAAAAAAAAAAA [CACACA_site2827]”: 11.1; for “AAAAATTTCATATTCACACACAAAAAAAAAAAATAT [CACACA_site1592]”: 9.96. Take “ACACATAAATGTATATATATATAAATATATGTATGT [CACACA_negctrl_site1532]”: the “gcPBM binding intensity (ln)” value was 9.82. Consider “ATAATAAAAAAAAATGCACACATATATATATATATA [CACACA_site8766]”, for which the “gcPBM binding intensity (ln)” value turned out to be 9.8. On to “TTTTATAAAAACAAAAACAAAGGCACTTTCTAAAGA [XGTACX_negctrl_site130]”, for which the “gcPBM binding intensity (ln)” value was determined as 9.58. The same measure for “TATAAAAATAGGATTTGTACATATAAAAAAGGAAAA [XGTACX_site8678]”: 9.73; for “TAAAGAAATAAATACATACACACATATATATATATA [CACACA_site3363]”: 9.89. For the sequence “AAGTAAAAAAATAGCACACACACAAAAACACAGACA [CACACA_site4839]”, the “gcPBM binding intensity (ln)” value stood at 10.7. As for “AATATGTTTTGTTAGGTTGGTGTTGGTAGAATGTTT [CACACA_negctrl_site1563]”, the figure is 9.85; as for “ATTTCACAGAGACACACACACAATATATTTCCTTTT [CACACA_site7773]”, 10.3; as for “GGATGTATTTATATGTGTATGTGTTTGGAAATATGT [XGTACX_negctrl_site99]”, 9.85. Consider “CTGCGTTTAATATGCGTGCACCTTGGTTTTATATCT [GTGCAC_site9525]”, for which the “gcPBM binding intensity (ln)” value turned out to be 9.83.

Take “TTAACAAAGAAACACACACACACACCCAAAAAAAAA [CACACA_site516]”: the “gcPBM binding intensity (ln)” value was found to be 10.6.

On to “CTAATCGTGCACAACTGTACATTTGTCAAGGGCAAT [XGTACX_site8662]”, for which the “gcPBM binding intensity (ln)” value is 9.62. As for “ATTTATTATATATAGTGTACGTTCTTAATTATAATT [XGTACX_site7480]”, the “gcPBM binding intensity (ln)” value is 9.69. For “TATACCTATAGACACACACACATATAGATTTATATA [CACACA_site7124]”, the “gcPBM binding intensity (ln)” value was 11.1. As to “TTTCTTTTTTCTGTTATTATTATAAAACGATATTTA [TGCATGCA_negctrl_site167]”, the “gcPBM binding intensity (ln)” value worked out at 9.58. As for “TACCTATACAGACACACACACACACGCCCACAAAAA [CACACA_site6375]”, the figure is 11.1; as for “TTAAAAAATCACAACACACACACACGCAAAAAAAAA [CACACA_site6793]”, 10.8.
